Data on 24 compounds can be found in PubChem BioAssay (NCATS).

The list shows a part of the results. Entries that show only a call come without a potency. Inconclusive results are not listed. Activity calls are given as the source filed them. Calls follow the shape of the dose curve; as a rule, active = well fitted cell-killing curve with a large enough effect; inconclusive = small, poorly fitted or top-dose-only effect, or effect the other way; inactive = no such curve, though single readings can be large or run the other way.
Potency is read from the fitted curve at half-maximal effect.

A short description of the test: qHTS for Inhibitors of the vitamin D receptor (VDR): Hit Validation using a Cytotoxicity Assay (AID 602204). Also: nearly all actives have a fitted effect of over 75% in size.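 As to potency: cells co-treated with VDR agonist LG190178 at 300 nM.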 The conditions noted are these: cytotoxicity counter-screen, cell viability; series mostly up to 48.3 µM. An excerpt: The vitamin D receptor (VDR) is a ligand-activated transcription factor and is partially responsible for the regulation of the endocrine system. This includes the transcriptional regulation of genes involved in the production of the parathyroid hormone (PTH) and the regulation of the blood calcium level. High levels of PHT can cause hypercalcemia in the case of primary and tertiary hyperparathyroidism. The VDR-mediated gene regulation, activated by its ligand 1,25-dihydroxyvitamin D3 (1,25-(OH)2D3), is governed by the recruitment of coactivators. Our hypothesis is that small molecules, with the ability to inhibit the interaction between VDR and certain coactivators, are able to selectively modulate VDR-mediated transcription. Our long term objective is the application these VDR-coactivator inhibitors to study the role of VDR-coactivator binding for specific VDR regulated genes. Ultimately, these molecules can be developed into new treatments for hypercalcemic hyperparathyroidism. No small molecule or non-peptide inhibitors are known for the VDR-coactivator interaction.
In a collaboration between the University of Wisconsin, Milwaukee and the NIH Chemical Genomics Center (NCGC) a HTS-compatible enzymatic assay was developed. The assay uses fluorescence polarization as its read-out to measure the inhibition between VDR and coregulator peptide SRC2-3 exerted by small molecules. This assay was used to screen the NIH Molecular Libraries Small Molecule Repository (MLSMR). Cytotoxicity caused by screening compounds is a major concern for cell-based assays. This assay quantifies the amount of ATP generated by living cells and compounds that are active in this assay are undesirable for the project due to cytotoxicity. High concentrations of cycloheximide (protein synthesis inhibitor) and DMSO were used as positive and negative control, respectively.
NIH Chemical Genomics Center [NCGC]
NIH Molecular Libraries Probe Centers Network [MLPCN]
Assay Submitter (PI): Alexander Arnold, University of Wilwaukee
Plate: 384 white, solid bottom, tissue culture treated
Step 1: Plate 20,000 cell per well (32 uL)
Step 2: 4 hours incubation
Step 3: Add screening compounds
Step 5: 18 hour incubation
Step 6: Add Cell-Titer Glo (25 uL)
Step 7: 30 minutes incubation
Step 8: Read luminescence
On to `CCCCS(=O)(=O)c1oc(-c2cccs2)nc1S(=O)(=O)c1ccccc1`, for which the Potency was 9.47 µM (active).
In the case of `O=C(/C=C/c1ccc(Cl)c([N+](=O)[O-])c1)c1cccnc1` it was “inactive”.
The value for `O=C1C=C(c2ccc(Cl)cc2)C(=O)N1Nc1ccccc1` was 23.1 µM (active); that for `Cc1ccc(-c2nc3ccccn3c2Nc2c(C)cccc2C)o1` was “inactive”.
In the case of `c1ccc2c(C[n+]3csc4ccccc43)cccc2c1` it was “inactive”; in that of `O=C(/C=C/c1ccccc1)c1ccccc1O`, “inactive”; in that of `Cc1cc(C)nc(S/C=C/C(=O)c2ccccc2)n1`, 23.8 µM (active).
As for `Cc1cccc(CS(=O)(=O)c2ncc(Cl)c(C(=O)Nc3ccc(F)cc3)n2)c1`, the Potency is 11.2 µM (active).
In the case of `Cc1nc(-c2ccccc2)sc1C(=O)/C=C/c1ccccc1` it was “inactive”; in that of `C[C@@H](NC(=O)OC(C)(C)C)c1nnc(S(=O)(=O)Cc2ccccc2)o1`, “inactive”.
The value for `CSc1nnc(NC(=O)c2nc(S(=O)(=O)Cc3ccc(C)cc3)ncc2Cl)s1` was 16.4 µM (active); that for `C=CCOc1ccc(/C=C2/C(=O)ON=C2C)cc1OCC` was “inactive”; that for `O=[N+]([O-])/C=C/c1ccc2c(ccn2Cc2ccccc2)c1` was 9.2 µM (active).
In the case of `CCOC(=O)c1sc(=S)n2c1[nH]c(=O)c1ccc(C(=O)OC)cc12` it was “inactive”; in that of `COc1ccc(CS(=O)/C(Cl)=C(/Cl)C(=O)Nc2ccc(OC)nc2)cc1` (centres undefined), 2.59 µM (active); in that of `CC(=O)N1CC[n+]2c(-c3ccc([N+](=O)[O-])cc3)csc21`, “inactive”.
With `CC1CCN(C(=S)c2ccc(-c3ccc(Cl)cc3Cl)o2)CC1`, the Potency entry was “inactive”.
In the case of `COc1ccc(OCc2nnc3n2N=C(c2ccccc2)C(CC(=O)O)S3)cc1` (centres undefined) it was “inactive”; in that of `Cc1cccc([C@H]2[C@@H]3C=CC[C@@H](C)[C@@H]3C(=O)N2Cc2ccccc2)c1`, 23.8 µM (active); in that of `CCOc1ccc(N(Cc2ccccc2)C(=O)c2nc(S(C)(=O)=O)ncc2Cl)cc1`, 16.8 µM (active).
In the case of `Cc1cccc(Oc2c([N+](=O)[O-])c(=O)n(C)c3ccccc23)c1` it was “inactive”; in that of `O=c1cc(CO)oc(C(Nc2cccc(C(F)(F)F)c2)c2ccccn2)c1O` (centres undefined), “inactive”; in that of `O=C(/C=C/c1ccc(Cl)cc1Cl)c1cccnc1`, “inactive”.
In the case of `O=c1[nH]c(/C=C\c2cccc(C(F)(F)F)c2)nc(O)c1[N+](=O)[O-]` it was “inactive”.
